# Assays:
# [1] = molecular target: Mitogen-activated protein kinase 11 (Homo sapiens) (UniProt Q15759); details: at 1 µM
# [2] = molecular target: Mitogen-activated protein kinase 11 (Homo sapiens) (UniProt Q15759); details: at 10 µM
# [3] = molecular target: T1, Mitogen-activated protein kinase 13 (Homo sapiens) (UniProt O15264); details: at 1 µM
# T1 sequence (whole entry): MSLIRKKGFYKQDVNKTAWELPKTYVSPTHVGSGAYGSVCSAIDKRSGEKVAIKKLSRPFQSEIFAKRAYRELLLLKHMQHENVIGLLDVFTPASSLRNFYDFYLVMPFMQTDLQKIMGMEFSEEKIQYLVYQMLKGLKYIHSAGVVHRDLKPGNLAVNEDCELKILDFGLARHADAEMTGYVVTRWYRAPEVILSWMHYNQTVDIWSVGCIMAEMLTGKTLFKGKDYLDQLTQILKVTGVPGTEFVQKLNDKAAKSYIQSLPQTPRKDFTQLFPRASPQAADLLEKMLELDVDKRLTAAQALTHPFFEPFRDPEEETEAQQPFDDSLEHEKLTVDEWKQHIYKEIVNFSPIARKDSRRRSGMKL
# [4] = molecular target: T1, Mitogen-activated protein kinase 13 (Homo sapiens); details: at 10 µM
# [5] = molecular target: T2, Serine/threonine-protein kinase Sgk1 (Homo sapiens) (UniProt O00141); details: at 1 µM
# T2 sequence (whole entry): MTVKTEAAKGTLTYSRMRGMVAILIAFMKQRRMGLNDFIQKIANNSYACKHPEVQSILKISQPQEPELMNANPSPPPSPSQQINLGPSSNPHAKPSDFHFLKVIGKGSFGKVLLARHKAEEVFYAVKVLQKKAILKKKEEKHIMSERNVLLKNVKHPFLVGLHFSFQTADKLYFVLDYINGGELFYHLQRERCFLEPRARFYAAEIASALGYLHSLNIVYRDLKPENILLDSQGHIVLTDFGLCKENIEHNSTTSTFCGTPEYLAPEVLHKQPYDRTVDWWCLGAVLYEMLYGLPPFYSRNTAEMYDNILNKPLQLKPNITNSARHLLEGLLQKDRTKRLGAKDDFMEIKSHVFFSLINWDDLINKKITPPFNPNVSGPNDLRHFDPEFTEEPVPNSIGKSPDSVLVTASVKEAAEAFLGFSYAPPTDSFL
# [6] = molecular target: T2, Serine/threonine-protein kinase Sgk1 (Homo sapiens); details: at 10 µM
# [7] = molecular target: T3, Serine/threonine-protein kinase Sgk2 (Homo sapiens) (UniProt Q9HBY8); details: at 1 µM
# T3 sequence (whole entry): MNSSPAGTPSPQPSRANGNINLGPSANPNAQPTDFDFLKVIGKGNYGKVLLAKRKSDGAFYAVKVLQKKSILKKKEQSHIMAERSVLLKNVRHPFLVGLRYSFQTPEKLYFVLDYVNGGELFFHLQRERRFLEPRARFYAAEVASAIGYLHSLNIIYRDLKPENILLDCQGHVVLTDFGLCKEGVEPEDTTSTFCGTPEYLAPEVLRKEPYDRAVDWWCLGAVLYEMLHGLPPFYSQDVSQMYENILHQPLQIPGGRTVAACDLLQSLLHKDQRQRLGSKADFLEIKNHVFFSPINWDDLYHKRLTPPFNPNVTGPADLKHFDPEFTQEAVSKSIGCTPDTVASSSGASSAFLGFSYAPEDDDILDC
# [8] = molecular target: T3, Serine/threonine-protein kinase Sgk2 (Homo sapiens); details: at 10 µM
# [9] = molecular target: T4, Serine/threonine-protein kinase Sgk3 (Homo sapiens) (UniProt Q96BR1); details: at 10 µM
# T4 sequence (whole entry): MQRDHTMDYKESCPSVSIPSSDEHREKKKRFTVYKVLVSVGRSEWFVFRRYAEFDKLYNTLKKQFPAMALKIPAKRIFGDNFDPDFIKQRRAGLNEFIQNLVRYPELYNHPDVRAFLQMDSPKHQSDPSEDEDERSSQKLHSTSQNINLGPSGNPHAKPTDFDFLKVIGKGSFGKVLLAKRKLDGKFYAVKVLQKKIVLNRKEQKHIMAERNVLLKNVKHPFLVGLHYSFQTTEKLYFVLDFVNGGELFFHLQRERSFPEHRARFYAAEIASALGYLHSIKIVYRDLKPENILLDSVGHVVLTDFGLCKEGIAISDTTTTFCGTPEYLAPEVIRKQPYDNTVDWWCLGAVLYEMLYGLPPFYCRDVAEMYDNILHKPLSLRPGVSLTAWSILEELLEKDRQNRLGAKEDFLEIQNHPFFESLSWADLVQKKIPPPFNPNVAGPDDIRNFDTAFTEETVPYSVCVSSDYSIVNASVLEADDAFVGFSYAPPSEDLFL
# [10] = molecular target: Serine/threonine-protein kinase SIK1 (Homo sapiens) (UniProt P57059); details: at 1 µM
# Sequence of Serine/threonine-protein kinase SIK1 (Homo sapiens) (P57059 whole entry): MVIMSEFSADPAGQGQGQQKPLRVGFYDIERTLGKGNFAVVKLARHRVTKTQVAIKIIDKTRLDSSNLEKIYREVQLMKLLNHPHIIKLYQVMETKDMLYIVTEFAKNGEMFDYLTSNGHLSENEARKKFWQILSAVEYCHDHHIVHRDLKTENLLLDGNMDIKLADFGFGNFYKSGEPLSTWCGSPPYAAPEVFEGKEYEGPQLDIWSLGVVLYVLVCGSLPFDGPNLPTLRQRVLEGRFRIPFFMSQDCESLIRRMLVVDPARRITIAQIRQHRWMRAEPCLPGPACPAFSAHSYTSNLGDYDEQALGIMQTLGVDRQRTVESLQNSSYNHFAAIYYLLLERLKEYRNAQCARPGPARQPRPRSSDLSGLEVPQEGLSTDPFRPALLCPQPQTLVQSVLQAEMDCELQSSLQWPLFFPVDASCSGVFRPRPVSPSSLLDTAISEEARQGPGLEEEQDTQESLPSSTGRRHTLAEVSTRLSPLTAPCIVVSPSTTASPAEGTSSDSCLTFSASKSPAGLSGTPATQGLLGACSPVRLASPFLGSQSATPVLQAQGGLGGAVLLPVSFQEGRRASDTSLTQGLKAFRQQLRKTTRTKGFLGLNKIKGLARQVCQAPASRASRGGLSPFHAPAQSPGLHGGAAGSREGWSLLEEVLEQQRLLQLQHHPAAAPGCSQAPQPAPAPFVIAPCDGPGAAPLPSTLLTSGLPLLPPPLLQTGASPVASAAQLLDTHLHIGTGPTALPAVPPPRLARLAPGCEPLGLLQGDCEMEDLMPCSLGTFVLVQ
# Sequence of Mitogen-activated protein kinase 11 (Homo sapiens) (Q15759 whole entry): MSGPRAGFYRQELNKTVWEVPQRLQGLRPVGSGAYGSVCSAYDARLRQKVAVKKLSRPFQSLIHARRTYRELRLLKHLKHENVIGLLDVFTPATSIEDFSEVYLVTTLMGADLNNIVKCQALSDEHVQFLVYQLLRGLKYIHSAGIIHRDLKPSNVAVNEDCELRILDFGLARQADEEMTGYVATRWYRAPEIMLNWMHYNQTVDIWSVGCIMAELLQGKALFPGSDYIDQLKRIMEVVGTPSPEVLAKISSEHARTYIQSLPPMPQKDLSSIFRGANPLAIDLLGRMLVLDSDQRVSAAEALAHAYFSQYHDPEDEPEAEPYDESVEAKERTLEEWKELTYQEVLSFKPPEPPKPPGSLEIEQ
Compound,residual activity [1] [%],residual activity [2] [%],residual activity [3] [%],residual activity [4] [%],residual activity [5] [%],residual activity [6] [%],residual activity [7] [%],residual activity [8] [%],residual activity [9] [%],residual activity [10] [%]
CC#CC(=O)Nc1cc2c(Nc3ccc(F)c(Cl)c3)ncnc2cn1,90,86,107,96,95,106,100,77,88,81
O=c1c2ccccc2[nH]c(=S)n1CCN1CCC(=C(c2ccc(F)cc2)c2ccc(F)cc2)CC1,103,102,102,89,92,43,90,88,72,95
CC(C)n1cnc2/c(=N/c3cccc(Cl)c3)nc(NCCO)[nH]c21,101,94,103,99,89,110,105,83,82,90
CO[C@H]1C[C@@H]2CC[C@@H](C)[C@@](O)(O2)C(=O)C(=O)N2CCCC[C@H]2C(=O)O[C@H]([C@H](C)C[C@@H]2CC[C@@H](O)[C@H](OC)C2)CC(=O)[C@H](C)/C=C(\C)[C@@H](O)[C@@H](OC)C(=O)[C@H](C)C[C@H](C)/C=C/C=C/C=C/1C,97,103,110,95,93,213,124,149,148,101
CCN(CC)CCCCN1c2ccccc2Oc2ccc(Cl)cc21,106,101,111,99,135,80,104,102,105,114
c1ccc(-c2n[nH]c3c2oc2ccccc23)cc1,97,84,86,63,99,114,94,72,98,82
CO[C@@H]1[C@H](N(C)C(=O)c2ccccc2)C[C@H]2O[C@]1(C)n1c3ccccc3c3c4c(c5c6ccccc6n2c5c31)C(=O)NC4,86,98,92,77,57,18,80,46,78,4
Cn1nc2c3c(cccc31)C(=O)c1ccccc1-2,101,92,94,88,77,72,100,69,74,132
COc1ccc(CNc2nc(N(CCO)CCO)nc3c2ncn3C(C)C)cc1,100,92,100,105,73,116,107,80,85,93
CNc1cc2c(Nc3cccc(Br)c3)ncnc2cn1,98,93,110,95,81,75,111,79,96,43
O=Nc1c(-c2c(O)[nH]c3ccccc23)[nH]c2ccccc12,101,90,90,82,59,28,61,24,56,43
Oc1n[nH]c2nnc(-c3c(-c4ccccc4)nn4ccccc34)cc12,94,91,96,96,69,86,96,80,81,109
CCOc1cc2ncnc(Nc3cccc(Br)c3)c2cc1OCC,94,50,91,90,107,89,68,60,73,83
Nc1ccc2ncnc(NCCc3ccc(Oc4ccccc4)cc3)c2c1,107,101,112,96,88,125,110,74,86,112
O=C1Nc2cc(Br)ccc2/C1=C1/Nc2ccccc2/C1=N\O,97,92,89,92,28,14,47,55,64,18
Nc1n[nH]c2nnc(-c3c(-c4ccccc4)nn4ccccc34)cc12,94,66,99,88,95,123,87,64,80,85

Compound,residual activity [1] [%],residual activity [2] [%],residual activity [3] [%],residual activity [4] [%],residual activity [5] [%],residual activity [6] [%],residual activity [7] [%],residual activity [8] [%],residual activity [9] [%],residual activity [10] [%]
CCC(=O)Nc1ccc2ncnc(Nc3cccc(Br)c3)c2c1,91,88,100,102,107,114,105,77,95,68
COc1ccc(C(=O)Nc2sc3c(c2C(N)=O)CCCC3)cc1OC,96,105,100,91,85,109,99,52,90,91
N#C/C(=C(\N)Sc1ccc(N)cc1)c1ccccc1C(F)(F)F,104,101,95,90,81,98,100,117,93,104
Nc1nc(Nc2ccc(S(N)(=O)=O)cc2)nn1C(=S)Nc1c(F)cccc1F,56,24,43,46,53,16,36,6,40,-2
Ic1cccc(CSc2nnc(-c3ccncc3)o2)c1,102,92,104,94,71,64,84,78,81,92
Cc1nc(-c2ccccc2)c(-c2ccncc2)o1,105,58,107,103,107,86,126,89,91,138
O=c1cc(-c2cccc3c2Sc2ccccc2S3)oc(N2CCOCC2)c1,111,109,107,105,103,100,91,72,78,137
Cc1ccc(NC2=CC(=O)c3sc(C)nc3C2=O)cc1,102,100,98,96,87,92,103,82,83,109
O=C(Nc1cccc(Nc2cc(Nc3cccc(C(F)(F)F)c3)ncn2)c1)C1CC1,92,48,107,97,112,85,83,69,128,107
COc1ccc(OC)c2c(=S)c3ccccc3[nH]c12,112,96,104,97,90,82,97,93,83,118
NC(=O)c1ccc2[nH]c(-c3ccc(Oc4ccc(Cl)cc4)cc3)nc2c1,99,101,105,101,90,174,112,104,103,108
COc1cc2ncnc(Nc3ccc(O)c(Br)c3)c2cc1OC,93,58,111,83,71,87,62,48,86,90
O=C1NC(=O)/C(=C/c2ccc3c(c2)OC(F)(F)O3)S1,98,117,106,106,116,82,102,85,108,94
O=C1NC(=O)c2cc(Nc3ccc(F)cc3)c(Nc3ccc(F)cc3)cc21,95,72,98,89,108,76,97,67,96,98
CO[C@H]1[C@@H](OC)C[C@H](C)[C@@H](OC)C2=CC(=O)C=C(NC(=O)/C(C)=C/C=C/[C@H](OC)[C@@H](OC(N)=O)/C(C)=C/[C@@H]1C)C2=O,98,102,89,96,98,78,97,76,93,82
CC[n+]1c(/C=C/N(C)c2ccccc2)n(-c2ccccc2)c2ccc(-c3nc4ccccc4s3)cc21,107,101,105,97,118,65,109,80,69,115

# Reference: ChEMBL document CHEMBL2218924, “A broad activity screen in support of a chemogenomic map for kinase signalling research and drug discovery” (Biochem J, 2013)
